Compound activity from PubChem.
RGS8-Gao – modulates binding of RGS8 to human Galphao. P09471. multiplexed bead flow cytometry; actives lie on both sides. response (percent of control binding), % at 10 µM. 220,000 tested, 0.34% active. AID 1423; in the data active = response below about 60% or above about 140%; inactive = in between;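 note: Galphao activated as the GDP aluminium fluoride complex binding bead-coupled RGS8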
Target sequence (P09471 whole entry, looked up): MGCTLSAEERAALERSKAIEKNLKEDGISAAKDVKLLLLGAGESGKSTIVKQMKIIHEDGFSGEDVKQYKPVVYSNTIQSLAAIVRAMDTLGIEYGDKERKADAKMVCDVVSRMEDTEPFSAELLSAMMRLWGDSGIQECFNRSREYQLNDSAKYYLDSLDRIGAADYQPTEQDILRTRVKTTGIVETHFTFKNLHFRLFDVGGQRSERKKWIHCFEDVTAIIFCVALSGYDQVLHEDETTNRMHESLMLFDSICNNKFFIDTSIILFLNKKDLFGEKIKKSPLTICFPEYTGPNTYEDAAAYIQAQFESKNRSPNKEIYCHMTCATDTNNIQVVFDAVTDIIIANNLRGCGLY
Avidin bead fluor – compound fluoresces at 488/530 nm on avidin beads; compound fluorescence 488/530 nm, flow cytometry; stronger effect = higher value; fluorescence (KMESF) at 10 µM; 220,000 tested, 0.38% active; AID 1775; in the data active = fluorescence above about 47
RGS16-Gao – regulators of human RGS16-Galphao interaction | bead-based flow cytometry RGS16-Galphao binding, fluorescence; actives lie on both sides | binding response (% of control), % at 10 µM | 220,000 tested, 0.38% active;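 note: Galphao activated by GDP with aluminum fluoride before binding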
Target sequence (O15492 whole entry, looked up): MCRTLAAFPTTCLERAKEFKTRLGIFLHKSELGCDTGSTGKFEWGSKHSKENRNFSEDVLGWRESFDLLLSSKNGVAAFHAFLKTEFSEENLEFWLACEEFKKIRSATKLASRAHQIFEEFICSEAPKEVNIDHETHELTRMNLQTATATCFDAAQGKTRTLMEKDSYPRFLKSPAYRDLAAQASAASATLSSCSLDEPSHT
Target sequence (P09471 whole entry, looked up): as the sequence (P09471 whole entry, looked up) above
RGS4-Gao reg – modulates binding of RGS4 to human Galphao | Multiplexed bead flow cytometry; actives lie on both sides | 220,000 tested, 0.33% active | binding response (% of control), % at 10 µM | AID 1415 | P09471; in the data active = binding response below about 49% or above about 150%; inactive = in between;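 note: fluorescent Galphao activated with aluminum fluoride binding bead-coupled RGS4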
RGS7-Gao – human RGS7-Galphao interaction regulation | binding response (% of control), % at 10 µM | Multiplexed bead flow cytometry, RGS7-Galphao binding; actives lie on both sides | AID 1439 | 220,000 tested, 0.35% active; in the data active = binding response below about 49% or above about 150%; inconclusive = no clear call, values can overlap the other calls; inactive = in between;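 note: fluorescent Galphao held in activated GDP-AlF4 state binding bead-coupled RGS7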
GSH bead fluor – GSH bead compound fluorescence profile. GSH beads flow cytometry, compound fluorescence 488/530 nm; stronger effect = higher value. fluorescence (KMESF) at 10 µM. 190,000 tested, 0.25% active. AID 1776; in the data active = fluorescence above about 89;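 note: glutathione beads carrying GST-tagged Bcl family fusion proteins plus one bare bead set; values are compound well signal with DMSO vehicle wells as background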
RGS4-Gao HTS – RGS4-Galphao interaction regulator (human). shares compounds with RGS16-Gao. multiplexed bead flow cytometry, RGS–Galpha-o binding. RGS4–Galpha-o binding response, % at 10 µM. 1,600 tested, 99% active. AID 1504;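 note: fluorescently labeled Galpha-o bound to GDP with aluminium fluoride binding biotinylated RGS beads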
Avidin counter – counter-screen: compounds disrupting biotin binding to avidin beads | AID 1783 | streptavidin beads, fluorescein-biotin binding, flow cytometry | inhibition, % at 10 µM | 1,700 tested, under 10 active | shares compounds with RGS16-Gao;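 active = inhibition above 50%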;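 note: median green fluorescence of gated singlet beads compared with DMSO control wells; 0% = DMSO wells and 100% = complete loss of bead fluorescence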
RGS8-Gao confirm – confirmation of regulators of human RGS8-Galphao interaction. shares compounds with RGS16-Gao. bead-based flow cytometry RGS8-Galphao binding, fluorescence; actives lie on both sides. binding response (% of control), % at 10 µM. 1,700 tested, 3% active. AID 1836; in the data active = binding response below about 72% or above about 130%; inactive = in between;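 note: Galphao activated as GDP AlF4 complex before binding bead RGS8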
RGS7-Gao single – confirmation of regulators of human RGS7-Galphao interaction. bead-based flow cytometry RGS7-Galphao binding; actives lie on both sides. response (percent of control binding), % at 10 µM. 1,700 tested, 7.8% active. shares compounds with RGS16-Gao; in the data active = response below about 75% or above about 130%; inactive = in between;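 note: fluorescent Galphao activated with GDP and aluminum fluoride binding bead-coupled RGS7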
RGS16-Gao single – RGS16-Galphao interaction regulation, single point confirmation | shares compounds with RGS16-Gao | bead-based flow cytometry, RGS16-Galphao binding; actives lie on both sides | response (% of control binding), % at 10 µM | 1,700 tested, 4% active; in the data active = response below about 74% or above about 130%; inactive = in between;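 note: Galphao activated as the GDP aluminium fluoride complex binding bead-coupled RGS16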
RGS4-Gao confirm – RGS4-Galphao interaction regulation, single point confirmation | RGS4-Galphao binding, multiplexed bead flow cytometry; actives lie on both sides | shares compounds with RGS16-Gao | binding response (% of control), % at 10 µM | 1,700 tested, 4% active; in the data active = binding response below about 74% or above about 130%; inactive = in between
RGS19-Gao single – RGS19-Galphao interaction regulation, single point confirmation | shares compounds with RGS16-Gao | bead-based flow cytometry RGS19-Galphao binding; actives lie on both sides | response (percent of control binding), % at 10 µM | 1,700 tested, 5% active | AID 1841; in the data active = response below about 50% or above about 160%; inactive = in between;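 note: 100% = no compound control and 0% = blank background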
* marks the source's active call; other numbers are inactive results; u = inconclusive; x = no result given; [ ] = another dose, or the depositor's remark. The list is not random: actives were taken first. Their share in the collection is about 1.2%. Unless noted, the rule behind the calls is not given here.

SMILES | RGS8-Gao | Avidin bead fluor | RGS16-Gao | RGS4-Gao reg | RGS7-Gao | GSH bead fluor | RGS4-Gao HTS | Avidin counter | RGS8-Gao confirm | RGS7-Gao single | RGS16-Gao single | RGS4-Gao confirm | RGS19-Gao single
N#CC1=C2SCCN2C(=O)C(C#N)C12CCCCC2 (centres undefined) | 12.7* | x | -10.3* | -14.9* | -0.9* | 10 | x | 1.4 | 101.4 | 102.2 | 104.3 | 101.0 | 103.4
CC1CCC2(CC1)NC(=S)N(c1ccccc1)N2 (centres undefined) | 101.7 | 125* | 104.8 | 139.5 | 170.6*[activator] | 10 | 139.5* | -0.5 | 94.2 | 94.3 | 92.5 | 95.1 | 98.2
COc1ccc(NC(=O)Cn2cc(S(=O)(=O)Cc3ccccc3)c3ccccc32)c(OC)c1 | 96.4 | 8 | 92.8 | 93.1 | 89.6 | 12 | x | x | x | x | x | x | x
CC(=O)c1c(C(C)=O)c(C)n(NC(=O)c2ccc(Cl)cc2)c1C | 107.8 | 71* | 174.3 | 193.8*[activator] | 163.0*[activator] | 21 | x | -1.3 | 109.4 | 111.7 | 110.2 | 111.5 | 123.5
Oc1ccc(-c2n[nH]c(=S)n2-c2ccc3c(c2)OCCO3)c(O)c1 | 72.3 | 7 | 15.4* | 99.4 | 92.8 | 10 | 99.4* | -0.3 | 89.5 | 106.9 | 93.8 | 99.5 | 79.0
Cc1onc(-c2ccccc2)c1C(=O)NC(=S)NNC(=O)c1cc(-c2ccc(F)cc2)n[nH]1 | 103.1 | 8 | 103.5 | 101.8 | u | x | x | x | x | x | x | x | x
COc1cc2c(C)nc3c(c(C)nn3-c3ccccc3)c2cc1OC | 92.0 | 5 | 108.7 | 97.8 | 84.9 | 16 | x | x | x | x | x | x | x
COc1ccc(NC(=S)Nc2ccccc2)c(OC)c1 | 108.8 | 17 | 114.8 | 106.3 | 107.0 | 12 | x | x | x | x | x | x | x
O=C(CSc1nnc(Cc2ccccc2)o1)N1CCCc2ccccc21 | 99.0 | x | x | 92.9 | 98.0 | 43 | x | -1.1 | 100.4 | 104.9 | 101.1 | 101.5 | 83.1
Cc1ccc(S(=O)(=O)Nc2nc(C)cc(NN)n2)cc1 | 100.1 | 6 | 99.5 | 97.0 | u | x | x | x | x | x | x | x | x
COC(=O)CCCNC(=O)c1ccccn1 | 92.9 | 229* | 112.8 | 119.7 | 231.1*[activator] | 7 | 119.7* | 4.4 | 93.6 | 86.0 | 90.1 | 88.4 | 126.5
N#CCCN/N=C(/Cc1nc2ccccc2[nH]1)c1cccc(Cl)c1 | 169.0*[activator] | 9 | 223.5*[activator] | 246.7*[activator] | 197.6*[activator] | 27 | x | 1.4 | 94.7 | 97.4 | 92.9 | 95.8 | 95.9
COCCCNC(=O)c1ccc(N2CCOCC2)c(NS(=O)(=O)c2ccc(OC)cc2)c1 | x | x | x | x | x | 27 | x | 0.6 | 102.4 | 102.7 | 101.5 | 102.6 | 97.3
CCC(C)n1c(OC)nc2c1c(=O)n(C)c(=O)n2C (centres undefined) | 103.1 | 11 | 108.0 | 102.6 | 103.4 | 12 | x | x | x | x | x | x | x
CC(C)(C)OC(=O)N[C@@H](Cc1ccccc1)c1nnc(S(=O)(=O)Cc2ccccc2)o1 | 94.2 | 8 | 92.7 | 97.8 | 100.9 | 9 | x | x | x | x | x | x | x
O=C(O)Cn1c(=O)cnc2ccccc21 | 103.8 | 8 | 109.3 | 101.7 | 102.6 | 10 | x | x | x | x | x | x | x
CCCNC(=O)c1ccc(CN2CCc3ccccc3C2)cc1 | 34.0* | 1 | 21.2* | 16.2* | 21.8* | 15 | x | -0.4 | 98.5 | 100.4 | 99.7 | 97.6 | 102.2
CC(=O)NN1C(=O)c2ccccc2NC1c1ccccn1 (centres undefined) | 85.3 | 7 | 22.4* | 97.0 | 94.5 | 14 | 97.0* | 1.7 | 104.1 | 103.4 | 101.0 | 105.0 | 108.1
CC(NC(=O)c1sc2cc([N+](=O)[O-])ccc2c1Cl)C(C)(C)C (centres undefined) | 79.7 | 2 | 15.2* | 98.3 | 98.4 | 10 | 98.3* | 1.0 | 64.8* | 113.0 | 40.8* | 88.7 | 15.9*
COc1ccc(C(c2nnnn2C2CCCC2)N2CCC(C)CC2)c(OC)c1 (centres undefined) | x | x | x | 188.3*[activator] | 174.5*[activator] | 32 | x | 0.8 | 102.0 | 103.0 | 102.5 | 102.6 | 112.5
O=C(O)CCCCCN1C(=O)/C(=C\c2ccncc2)SC1=S | 122 | 11 | 205 | 102 | 100 | 7 | x | x | x | x | x | x | x
COC(=O)Cc1ccc(NC(=S)NNC(=O)c2ccccc2Br)cc1 | 104 | 3 | 114 | 104 | 103 | 8 | x | x | x | x | x | x | x
CCC(=O)NC(c1ccc(C)cc1)c1cc([N+](=O)[O-])c2cccnc2c1O (centres undefined) | 57.7* | 1 | 13.3 | 67.6 | 71.9 | 9 | 67.6* | 0.3 | 89.4 | 89.1 | 84.8 | 95.1 | 41.6*
CC(C)(C)n1ncc2c(=O)n(CC(=O)NCc3ccccc3)cnc21 | 106.7 | 24 | 111.2 | 100.8 | 102.0 | 13 | x | x | x | x | x | x | x
CCC(C(=O)Nc1sc(C(N)=O)c(C)c1C(=O)OC)c1ccccc1 (centres undefined) | 101.0 | 8 | 96.4 | 97.8 | 98.8 | 11 | x | x | x | x | x | x | x
SMILES | RGS8-Gao | Avidin bead fluor | RGS16-Gao | RGS4-Gao reg | RGS7-Gao | GSH bead fluor | RGS4-Gao HTS | Avidin counter | RGS8-Gao confirm | RGS7-Gao single | RGS16-Gao single | RGS4-Gao confirm | RGS19-Gao single
COc1ccc(C2=NN(C(=S)Nc3ccccc3)C(c3ccccc3)C2)cc1 (centres undefined) | 134.1 | 12 | 385.0*[activator] | 116.8 | 118.2 | 11 | 116.8* | -0.4 | 106.5 | 102.3 | 109.0 | 104.8 | 118.1
O=C(N/N=C/C(Br)=C\c1ccccc1)c1ccc2nc[nH]c2c1 | 95.2 | 13 | 93.9 | 99.6 | 96.1 | 15 | x | x | x | x | x | x | x
CC/C(=N/NC(=O)c1ccccc1)c1ccc(OCCN2CCOCC2)cc1 | 188.7*[activator] | 2 | 229.3 | 206.9*[activator] | 189.7*[activator] | 11 | x | 1.1 | 100.5 | 98.2 | 99.0 | 99.2 | 109.8
CCOc1ccc(/C=C/C(=O)c2ccccc2)cc1 | 23.1* | -1 | -3.6* | -8.9* | u | x | x | -3.2 | 99.2 | 88.1 | 94.4 | 94.6 | 73.6
CC(=O)N1CCc2c(sc(NC(=O)CN3C(=O)c4ccccc4C3=O)c2C(N)=O)C1 | 139.9 | 6 | 150.1 | 145.7 | 156.9*[activator] | 18 | 145.7* | -0.7 | 105.0 | 111.6 | 105.9 | 109.4 | 96.9
O=C(CCn1nnc2ccccc21)N1CCN(c2ccccc2)CC1 | x | x | x | x | x | 43 | x | 0.0 | 102.2 | 106.1 | 101.9 | 102.1 | 101.9
CC(C)CC(NC(=O)C(NC(=O)C(Cc1ccc(OCc2ccccc2)cc1)NC(=O)OC(C)(C)C)C(C)C)C(N)=O (centres undefined) | 116.4 | 10 | 182.9*[activator] | 104.1 | 107.8 | 13 | 104.1* | -0.8 | 100.8 | 93.3 | 100.5 | 98.2 | 94.8
